Where “and” joins values, the source holds several entries; their conditions need not be identical. Identical values can stand only once. Results filed as inconclusive are left out. Entries that show only a call come without a potency. Calls of active or inactive are those of the source. Calls follow the shape of the full dose curve. Non-standard residues stand in square brackets, D forms with d. Residues, ends and D or L forms follow the SMILES beside them. Orn = NCCC[C@H](N)C(=O)O
Test: qHTS assay for small molecule agonists of the p53 signaling pathway - cell viability (AID 651633); also: nearly all actives have a fitted effect of over 30% in size
Conditions: p53RE-bla HCT-116 viability, ATP luminescence, 16 h; series mostly up to 83.3 µM
Description: National Center for Advancing Translational Sciences [NCATS]
NIH Chemical Genomics Center [NCGC]
U.S. Environmental Protection Agency [EPA]
National Institutes of Environmental Health Sciences [NIEHS]
National Toxicology Program [NTP]
U.S. Food and Drug Administration [FDA]
p53, a tumor suppressor protein, is activated following cellular insult, including DNA damage and other cellular stresses. The activation of p53 regulates cell fate by inducing DNA repair, cell cycle arrest, apoptosis, or cellular senescence. The activation of p53, therefore, is a good indicator of DNA damage and other cellular stresses. […] The activation of the reporter gene under culture conditions can be detected by fluorescence intensity. This cell line was used to screen the Tox21 compound library in a 1536-well plate format and to identify agonists that activate the p53 signaling pathway.
Tox21 Assay Protocol Summary:
The p53RE-bla cells were dispensed at 4,000 cells/5 ul/well in 1536-well black wall/clear bottom plates using a Multidrop dispenser. After the assay plates were incubated at a 37 C/5% CO2 incubator for 5 hours, 23 nL of compounds dissolved in DMSO, positive controls or DMSO only was transferred to the assay plate by a pin tool. The plates were incubated at 37 C for 16 hours. After 1 uL of LiveBLAzerTM B/G FRET substrate was added using a Flying Reagent Dispenser, the plates were incubated at room temperature for 2 hours, and fluorescence intensity was measured by an Envision plate reader.
For cell viability readout that measures cytotoxicity, 4 ul/well of CellTiter-Glo reagent was added into the assay plates using a Flying Reagent Dispenser. After 30 min incubation at room temperature, the luminescence intensity in the plates was measured using a ViewLux plate reader.
Potency is read from the fitted curve at half-maximal effect.

SMILES	Potency
NC(=O)[C@@H]1C[C@]2(NC(=O)NC2=O)c2cc(F)ccc2O1	inactive
CN[C@H](CC(C)C)C(=O)N[C@H]1C(=O)N[C@@H](CC(N)=O)C(=O)N[C@H]2C(=O)N[C@H]3C(=O)N[C@H](C(=O)N[C@@H](C(=O)O)c4cc(O)cc(O)c4-c4cc3ccc4O)[C@H](O)c3ccc(c(Cl)c3)Oc3cc2cc(c3O[C@@H]2O[C@H](CO)[C@@H](O)[C@H](O)[C@H]2O[C@H]2C[C@](C)(N)C(O)[C@H](C)O2)Oc2ccc(cc2Cl)[C@H]1O (stereo not given in full)	inactive
CCCCC/C=C\C=C\C(=O)OCC	56.8 µM (active)
N=C(N)n1cccn1	inactive
O=C1[O][Bi][O]c2ccccc21	inactive
O=P(O)(O)CP(=O)(O)O	inactive
CC(C)COC(=O)OCN1C(=O)CN(CCN2CC(=O)N(COC(=O)OCC(C)C)C(=O)C2)CC1=O	inactive
Nc1cc(Cl)c(NC2=NCCN2)c(Cl)c1	inactive
C[C@H](O)CN(C)C	inactive
CCCCCCCC[N+](C)(C)CCCCCCCC	inactive
CCCCCCCCCC(=O)NO	inactive
C[C@@H]1C[C@H]2[C@@H]3C[C@H](F)C4=CC(=O)C=C[C@]4(C)[C@@]3(Cl)[C@@H](O)C[C@]2(C)[C@H]1C(=O)COC(=O)C(C)(C)C	inactive
Cc1cnc(C(=O)O)c[n+]1[O-]	inactive
Cc1cc(CC(C)CC(C)(C)C)n(O)c(=O)c1 (stereo not given) (tested in a mixture with another compound)	29.8 µM (active)
C/C=C/C1=C(C(=O)O)N2C(=O)[C@@H](NC(=O)[C@H](N)c3ccc(O)cc3)[C@H]2SC1	inactive
NCC(O)CC(=O)O (stereo not given)	inactive
O=C1c2ccccc2-c2n[nH]c3cccc1c23	inactive
C=C1C(=C/C=C2\CCC[C@]3(C)[C@@H]([C@H](C)CCCC(C)C)CC[C@@H]23)C[C@@H](O)C[C@@H]1O	29.8 µM (active)
CO[C@H](C(=O)[C@@H](O)[C@@H](C)O)C1Cc2cc3cc(O[C@H]4C[C@@H](O[C@H]5C[C@@H](O)[C@H](O)[C@@H](C)O5)[C@@H](O)[C@@H](C)O4)c(C)c(O)c3c(O)c2C(=O)[C@H]1O[C@H]1C[C@@H](O[C@H]2C[C@@H](O[C@H]3C[C@](C)(O)[C@H](O)[C@@H](C)O3)[C@H](O)[C@@H](C)O2)[C@H](O)[C@@H](C)O1 (stereo not given in full)	inactive
COC(=O)C[C@](O)(CCCC(C)(C)O)C(=O)O[C@@H]1C(OC)=CC23CCCN2CCc2cc4c(cc2[C@H]13)OCO4 (stereo not given in full)	inactive

SMILES	Potency
CC(C)C[C@@H]1NC(=O)[C@H](CCCN)NC(=O)[C@H](C(C)C)NC(=O)[C@@H]2CCCN2C(=O)[C@@H](Cc2ccccc2)NC(=O)[C@H](CC(C)C)NC(=O)[C@H](CCCN)NC(=O)[C@H](C(C)C)NC(=O)[C@@H]2CCCN2C(=O)[C@@H](Cc2ccccc2)NC1=O (cyclo(V[Orn]L[dF]PV[Orn]L[dF]P))	2.66 µM (active)
O=C1CCC/C=C\CCCCCCCCCC1	inactive
CCCOC(=O)c1ccc(O)cc1	inactive
O=C(O)[C@@H]1C[C@H](CP(=O)(O)O)CCN1	inactive
CON=C1C[C@]2(C[C@@H]3C[C@@H](C/C=C(\C)C[C@@H](C)/C=C/C=C4\CO[C@@H]5[C@H](O)C(C)=C[C@@H](C(=O)O3)[C@]45O)O2)O[C@H](/C(C)=C/C(C)C)[C@H]1C	11.9 µM (active) and 8.41 µM (active)
N[C@@H](Cc1ccc(O)c(O)c1)C(=O)O	inactive
CN1CCN(c2ccccc2/C=C2\SCCN(c3ccc(Cl)c(Cl)c3)C2=O)CC1	61.1 µM (active)
NCCCC[C@H](NC(=O)[C@@H]1CCCN1C(=O)[C@@H]1CSSC[C@H](N)C(=O)N[C@@H](Cc2ccc(O)cc2)C(=O)N[C@@H](Cc2ccccc2)C(=O)N[C@@H](CCC(N)=O)C(=O)N[C@@H](CC(N)=O)C(=O)N1)C(=O)NCC(N)=O	inactive
CNC(=O)C[C@@H](N)C(=O)N[C@@H](C(=O)N[C@@H]1C(=O)N2[C@@H]1SC(C)(C)[C@@H]2C(=O)O)c1ccc(O)cc1	inactive
CCN1CCCC1CNC(=O)c1cc(S(=O)(=O)CC)ccc1OC (stereo not given)	inactive
COc1ccc(/C=C/C(=O)O)cc1	inactive
CNCC(=O)N[C@@H](CCCN=C(N)N)C(=O)N[C@H](C(=O)N[C@@H](Cc1ccc(O)cc1)C(=O)N[C@H](C(=O)N[C@@H](Cc1cnc[nH]1)C(=O)N1CCC[C@H]1C(=O)N[C@@H](C)C(=O)O)C(C)C)C(C)C	inactive
C[C@H](Cc1ccc(O)c(O)c1)[C@@H](C)Cc1ccc(O)c(O)c1	inactive
C[N+]1(CCCCC[N+]2(C)CCCC2)CCCC1	inactive
COc1c(O)cc2c(c1O)[C@@H]1O[C@H](CO)[C@@H](O)[C@H](O)[C@H]1OC2=O	inactive
FC(F)(F)C(F)(F)C(F)(F)C(F)(F)C(F)(F)F	inactive
NC(N)=NCC1COC2(CCCCC2)O1 (stereo not given)	inactive
CSCCC(N)C(=O)O (stereo not given)	inactive
COc1cc2c(cc1O)CCN[C@]21CS[C@@H]2c3c(OC(C)=O)c(C)c4c(c3[C@H](COC1=O)N1[C@@H]2[C@H]2c3c(cc(C)c(OC)c3O)C[C@@H]([C@@H]1O)N2C)OCO4	inactive
CC[C@H]1OC(=O)C[C@@H](O)[C@H](C)[C@@H](O[C@@H]2O[C@H](C)[C@@H](O[C@H]3C[C@@](C)(O)[C@@H](O)[C@H](C)O3)[C@H](N(C)C)[C@H]2O)[C@@H](CC=O)C[C@@H](C)C(=O)/C=C/C(C)=C/[C@@H]1CO[C@@H]1O[C@H](C)[C@@H](O)[C@@H](OC)[C@H]1OC	inactive
